Data as given in PubChem BioAssay (NCI).
The panel holds about 83,000 compounds, 20% with a hit somewhere; the sample as a whole holds those more often.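 Interpretation: 100, growth as untreated; towards 0, rising growth inhibition; 0, no net growth; 0 to -100, cell death. Compounds scoring below 10 were considered active.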 A number with no mark means an inactive call. Active and inactive are the calls of the source.

system: NCI-H226 lung; test: NCI-60 one-dose screen, 48 h (100 = growth as untreated, 0 = no growth, -100 = all killed); details: 10 µM unless noted

Compared with `O=C(Nc1ccccc1)Nc1ncnc2c1ncn2-c1ccc(Cl)cc1`, `O=C(/C=C/c1cn(-c2ccccc2)nc1-c1ccc(Cl)cc1)c1ccc(F)cc1` is higher in growth: 65% for the first, 85.8% for the second.

Compared with `CC(C)c1ccc(C(=O)Nc2nc3ccc(O)c(CN(C)C)c3s2)cc1`, `CCOC(=O)c1c(NC(=O)c2cccc(C(F)(F)F)c2)sc2c(CN(C)C)c(O)ccc12` is higher in growth: 97.1% for the first, 101% for the second.

First: Cc1ccc(Nn2c(SCC(=O)Nc3nc(-c4ccccc4)cs3)nc(C)c2C)cc1
Second: Cc1ccc(NC(=O)c2sc3nc(C)c(Br)c(C)c3c2N)cc1
The growth of the first is lower: 46.3% for the first, 47.7% for the second.

Going from `N#CC(C#N)N=Nc1ccc(Br)cc1` to `Oc1ccc(Cl)cc1/C=N\NC(=S)N/N=C/c1cc(Cl)ccc1O`, the growth falls from 79% to 32.5%.

First: CCN1C(=S)N(c2ccccc2)C2C1NN=c1s/c(=C3\C(=O)N(C(C)C)c4ccccc43)c(=O)n12 (centres undefined)
Second: CNc1nnc2n(-c3ccccc3)c(=O)c3cnn(-c4ccccc4)c3n12
The growth of the first is lower: 66.7% for the first, 93.6% for the second.

First: CSc1nc2ccccc2cc1/C=[N+](\[O-])c1ccccc1
Second: O=C1Nc2ccccc2/C1=C/c1nc2ccccc2c(=O)[nH]1
The growth of the first is lower: 73.9% for the first, 94.5% for the second.

First: C=CCN=c1sc2c(n1NC(=O)c1cc3ccc1CCc1ccc(cc1)CC3)C(=O)c1ccccc1C2=O
Second: O=C(CN1C(=O)S/C(=C\C(Cl)=C\c2ccccc2)C1=O)NCCc1ccc(O)cc1
The growth of the first is lower: 48.5% for the first, 60.1% for the second.

Compared with `Cn1cc(-c2csc(-c3cn(C(=O)OC(C)(C)C)c4ccc(Br)cc34)n2)c2ccnc(Cl)c21`, `O=C(CN1CCCCC1)Nc1nc(-c2cc3ccccc3oc2=O)cs1` is higher in growth: 73.3% for the first, 88.3% for the second.

Going from `CSc1oc(C)nc1[P+](c1ccccc1)(c1ccccc1)c1ccccc1` to `O=C(N(c1ccccc1)c1ccccc1)n1cc(I)c2nc(Cl)nc(Cl)c21`, the growth rises from 67.6% to 71.8%.

Going from `O=S(=O)(c1ccccc1)n1cc2c(c1)-c1nc(Nc3ncccn3)sc1CC2` to `N#Cc1nc(-c2ccccc2)oc1S(=O)(=O)N1CCN(c2ccccc2)CC1`, the growth rises from 25.9% to 87.2%.

Compared with `Cc1[nH]c(C(=O)Nc2ccccc2OC2CCNCC2)c(Cl)c1Cl`, `CCOC(=O)c1ccc2c(c1)nc(-c1ccccc1)n2C1CCCCC1` is higher in growth: 98.6% for the first, 120% for the second.

Compared with `COc1ccc(-c2cc(-c3ccc(Cl)cc3)c(C#N)c(=O)n2Cc2ccc(C(=O)Nc3ccccc3N)cc2)cc1`, `CC(=O)Oc1ccc(/C(=C(\C)c2ccc(Cl)cc2)c2ccc(OCCN3CCCCC3)cc2)cc1` is lower in growth: 81.2% for the first, 70.7% for the second.

Compared with `COc1ccc2c(c1)N(CCO)C1=C(C(=O)OC1)C2c1cccc(F)c1` (centres undefined), `COc1cc(NS(=O)(=O)c2ccc(-c3cnc(C4CC4)o3)cc2)ccc1F` is lower in growth: 45% for the first, 36.7% for the second.

Going from `O=C(/C=C/c1cccs1)Nc1ncc(Cc2ccccc2F)s1` to `O=C(CN1C(=O)S/C(=C\c2ccccc2)C1=O)Nc1ncc(Cc2ccccc2Cl)s1`, the growth rises from 57.8% to 95.7%.

Going from `O=S(=O)(Nc1cc(Cl)ccc1Cl)c1ccc(-c2cnc(C3CC3)o2)cc1` to `Clc1cccc(Nc2ncnc3ccc(-c4cnc5[nH]ccc5c4)cc23)c1`, the growth rises from 40.3% to 80%.

First: CC(=O)N1N=C(c2ccc(C(F)(F)F)c(F)c2)CC1c1[nH]c(C)c(C(=O)NCC(F)(F)F)c1C (centres undefined)
Second: COc1cc(OCc2cccc(Br)c2C)cc(OC)c1C=O
The growth of the first is higher: 56.3% for the first, 29.3% for the second.

`COc1cc2ncnc(Nc3ccc(F)c(Cl)c3)c2cc1OCC(=O)N1CCN(c2ccccc2)CC1` showed a growth of 92.5%.

For `CN1CCN(c2cc(Nc3cc(C4CC4)[nH]n3)nc(Nc3ccc(CC(=O)NCc4cccc(F)c4)cc3)n2)CC1`, the growth was 3.21% (active).
For `C=C1C(=O)O[C@H]2[C@H]1CC/C(Cn1cc(-c3ccccc3)nn1)=C\CC[C@@]1(C)O[C@@H]21`, the growth was -25.8% (active).
`COC12C=C/C(=C(/C(=O)OCc3ccncn3)C(=O)CCCCCCCCC3(OC)C=C/C(=C(/C(=O)OCc4ccncn4)C(=O)CCCCCCCC1)O3)O2` was tested, and the growth was -71.8% (active).
For `N#Cc1c(-c2ccccc2)cc(-c2ccc(Nc3nc(Nc4ccc(Cl)cc4)nc(Nc4ccc(Cl)cc4)n3)cc2)nc1N`, the growth was -23.4% (active).
With `COC1=CC(c2ccc[nH]2)=N/C1=C\c1[nH]c(C)c(CC(=O)OCc2ccccc2)c1CCC(=O)OCc1ccccc1` the growth was -12.8% (active).
In the case of `C=C1C(=O)O[C@H]2[C@H]1CC/C(COC(=O)c1cc3ccccc3s1)=C\CC[C@@]1(C)O[C@@H]21`, the growth is reported as -51.1% (active).
